Results on 23 molecules are retold here after PubChem BioAssay.

A number with no mark means an inactive call. For some assays here: Results with a measured potency or affinity are listed apart. The source made the active and inactive calls. Unless noted, how the calls were made is not given here.

The nature of experiment [1]: antimalarial activity against Dd2 strain (AID 2302;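 active means growth inhibition above 50% at the single 2 µM test dose, taken to imply half-maximal potency below 2 µM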;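 further: 0% = DMSO untreated growth and 100% = chloroquine plus artemisinin killed control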). The conditions noted are these: P. falciparum Dd2 in RBCs, LDH growth readout, 72 h; at 2 µM; active compounds read high.
The target of experiment [2] is L-lactate dehydrogenase (Plasmodium falciparum (isolate CDC / Honduras)) (UniProt Q27743). Kind of experiment: PfLDH activity inhibition – cell lysate, 3D7 strain, counter-screen for P. falciparum growth inhibition project (AID 2304).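 Further: 0% = vehicle and 100% = reference inhibitor.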 The conditions noted are these: P. falciparum 3D7 crude extract, LDH APAD/NBT absorbance; at 2 µM; active compounds read high. For orientation: Counterscreens check selectivity or assay interference.

A short description of experiment [3]: inhibition of 3D7 malaria parasite growth – strain 3D7 (AID 2306).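 Further: 0% = DMSO wells and 100% = chloroquine plus artemisinin control wells.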 The conditions noted are these: P. falciparum 3D7 erythrocytic growth, LDH absorbance, 72 h; at 2 µM; active compounds read high.
Experiment [4] has as its target Calcium-dependent protein kinase 1 (Plasmodium falciparum (isolate 3D7)) (UniProt P62344). Kind of experiment: PfCDPK1 kinase inhibitors, biochemical, TCAMS library (AID 1159585; cut-off not given, nearly all actives have IC50 up to about 0.98 µM;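 further: inhibitors leave more ATP so luminescence rises with inhibition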). The conditions noted are these: recombinant PfCDPK1, Kinase-Glo ATP depletion luminescence.
For experiment [5], the target named is Plasmodium falciparum protein kinase 6 (PK6, PF3D7_1337100) (UniProt Q8IDW1). As to the kind of experiment: PfPK6 kinase inhibitors, biochemical, TCAMS library (AID 1159586). The conditions noted are these: recombinant PfPK6, Kinase-Glo ATP depletion luminescence.
Experiment [6] has as its target Protein kinase 7 (PK7), Plasmodium falciparum 3D7 (PF3D7_0213400) (UniProt Q7YTF7). Kind of experiment: inhibition of Plasmodium PK7 catalytic activity – biochemical, TCAMS antimalarial set, Kinase-Glo luminescence (AID 1159587). The conditions noted are these: recombinant PfPK7, Kinase-Glo ATP depletion luminescence. (In general: Kinase-Glo reads ATP consumption through a luciferase reaction.)

For experiment [7], the target named is Calcium-dependent protein kinase 4 (Plasmodium falciparum (isolate 3D7)) (UniProt Q8IBS5). Kind of experiment: PfCDPK4 kinase inhibitors, biochemical, TCAMS library (AID 1159588; cut-off not given, nearly all actives have IC50 up to about 0.91 µM). The conditions noted are these: recombinant PfCDPK4, Kinase-Glo ATP depletion luminescence.
Chain of Calcium-dependent protein kinase 4 (Plasmodium falciparum (isolate 3D7)) (Q8IBS5 whole entry, looked up): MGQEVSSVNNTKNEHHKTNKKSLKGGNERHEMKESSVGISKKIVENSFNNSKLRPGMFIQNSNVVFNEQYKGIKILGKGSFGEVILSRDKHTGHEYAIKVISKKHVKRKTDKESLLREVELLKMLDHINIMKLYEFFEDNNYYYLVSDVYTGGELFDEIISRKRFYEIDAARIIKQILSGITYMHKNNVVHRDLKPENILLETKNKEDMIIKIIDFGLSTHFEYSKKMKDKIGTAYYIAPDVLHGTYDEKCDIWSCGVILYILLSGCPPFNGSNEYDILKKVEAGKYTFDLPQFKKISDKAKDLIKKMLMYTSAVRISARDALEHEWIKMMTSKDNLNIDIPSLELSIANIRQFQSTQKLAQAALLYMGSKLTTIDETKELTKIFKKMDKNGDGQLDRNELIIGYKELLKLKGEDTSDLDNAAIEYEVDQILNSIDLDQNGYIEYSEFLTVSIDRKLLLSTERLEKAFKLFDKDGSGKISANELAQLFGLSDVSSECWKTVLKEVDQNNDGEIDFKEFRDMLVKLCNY

Chain of Plasmodium falciparum protein kinase 6 (PK6, PF3D7_1337100) (Q8IDW1 1-305): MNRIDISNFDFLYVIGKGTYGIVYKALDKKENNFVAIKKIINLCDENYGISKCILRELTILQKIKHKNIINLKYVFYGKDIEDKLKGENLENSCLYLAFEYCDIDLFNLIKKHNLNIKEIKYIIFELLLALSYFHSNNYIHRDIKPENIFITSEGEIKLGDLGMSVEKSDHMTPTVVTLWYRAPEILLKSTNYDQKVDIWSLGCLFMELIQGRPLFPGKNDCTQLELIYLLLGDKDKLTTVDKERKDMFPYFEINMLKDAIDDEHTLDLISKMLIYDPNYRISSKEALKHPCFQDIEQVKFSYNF
Chain of Protein kinase 7 (PK7), Plasmodium falciparum 3D7 (PF3D7_0213400) (Q7YTF7 1-343): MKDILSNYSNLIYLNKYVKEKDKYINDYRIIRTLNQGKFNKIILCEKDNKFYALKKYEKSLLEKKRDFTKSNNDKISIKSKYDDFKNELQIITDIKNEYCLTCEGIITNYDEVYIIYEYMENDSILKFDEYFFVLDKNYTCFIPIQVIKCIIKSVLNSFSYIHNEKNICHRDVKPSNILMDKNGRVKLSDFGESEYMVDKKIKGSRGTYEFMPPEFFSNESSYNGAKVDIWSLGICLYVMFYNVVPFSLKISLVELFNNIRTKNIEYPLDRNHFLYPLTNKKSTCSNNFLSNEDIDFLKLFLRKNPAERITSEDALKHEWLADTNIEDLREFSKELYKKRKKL
Chain of L-lactate dehydrogenase (Plasmodium falciparum (isolate CDC / Honduras)) (Q27743 whole entry, looked up): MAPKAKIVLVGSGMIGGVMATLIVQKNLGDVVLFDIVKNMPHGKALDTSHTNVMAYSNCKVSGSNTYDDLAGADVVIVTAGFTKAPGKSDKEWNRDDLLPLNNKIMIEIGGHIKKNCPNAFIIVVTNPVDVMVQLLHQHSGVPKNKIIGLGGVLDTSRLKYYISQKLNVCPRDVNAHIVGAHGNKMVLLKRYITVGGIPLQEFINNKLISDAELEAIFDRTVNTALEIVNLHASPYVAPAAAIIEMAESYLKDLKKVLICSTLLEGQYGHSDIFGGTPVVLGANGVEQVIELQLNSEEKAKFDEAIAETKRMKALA
Chain of Calcium-dependent protein kinase 1 (Plasmodium falciparum (isolate 3D7)) (P62344 whole entry, looked up): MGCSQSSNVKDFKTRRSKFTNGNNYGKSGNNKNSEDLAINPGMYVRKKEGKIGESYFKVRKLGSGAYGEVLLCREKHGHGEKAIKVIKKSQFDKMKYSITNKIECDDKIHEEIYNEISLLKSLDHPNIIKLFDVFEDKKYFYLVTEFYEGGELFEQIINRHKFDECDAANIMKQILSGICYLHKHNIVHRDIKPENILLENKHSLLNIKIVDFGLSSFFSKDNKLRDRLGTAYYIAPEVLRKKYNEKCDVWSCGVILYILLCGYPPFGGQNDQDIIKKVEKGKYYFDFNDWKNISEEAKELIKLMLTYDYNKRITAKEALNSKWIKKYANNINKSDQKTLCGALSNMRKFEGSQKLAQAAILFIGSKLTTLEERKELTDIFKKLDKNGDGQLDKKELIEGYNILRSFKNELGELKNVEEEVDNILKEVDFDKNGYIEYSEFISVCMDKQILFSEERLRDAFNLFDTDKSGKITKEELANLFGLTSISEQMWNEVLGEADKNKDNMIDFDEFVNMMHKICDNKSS

In the case of `COc1cc(Cc2cnc(N)nc2N)cc(OCCCCCCC(=O)O)c1OC`, the growth inhibition in experiment [1] was 2%; in experiment [3], 90% (active). Moreover, the inhibition in experiment [2] is -4%. The result in experiment [4], in experiment [5], in experiment [6] and in experiment [7] was inactive.
In the case of `CC(=O)Oc1c(Cl)c(C)nc(C)c1-c1ccc(Oc2ccc(OC(F)(F)F)cc2)cc1`, the growth inhibition in experiment [1] is 98% (active); in experiment [3], 97% (active). Besides, in experiment [2], the inhibition is 5%. Moreover, the outcome in experiment [4], in experiment [5], in experiment [6] and in experiment [7] was inactive.
As for `CCCCc1nc2nc(N)nc(N)c2cc1CCC`, the growth inhibition in experiment [1] is -3%; in experiment [3], 97% (active). Also, in experiment [2], the inhibition is -1%. The outcome in experiment [4], in experiment [5], in experiment [6] and in experiment [7] was inactive.
Take `CCCCN(CCCC)CCCN(CCCN(CCCC)CCCC)c1cc(C)nc(Nc2ccc(Cl)cc2)n1`: the figures for the growth inhibition in experiment [1] and in experiment [3] were 99% (active) and 101% (active), respectively. For the same molecule, in experiment [2], the inhibition is 0%. For the same molecule, the outcome in experiment [4], in experiment [5], in experiment [6] and in experiment [7] was inactive.
In the case of `COc1cccc2c(O)c(CNC3CCCCC3)ccc12`, the growth inhibition was 98% (active) in experiment [1] and 100% (active) in experiment [3]. Further, in experiment [2], the inhibition was 3%. For the same molecule, the result in experiment [4], in experiment [5], in experiment [6] and in experiment [7] was inactive.
For `Nc1nc(N)c2c(Sc3ccccc3)cccc2n1`, the growth inhibition was 0% in experiment [1] and 97% (active) in experiment [3]. Further, in experiment [2], the inhibition is -5%. Further, the outcome in experiment [4], in experiment [5], in experiment [6] and in experiment [7] was inactive.
Take `CCC(C)c1cnc2nc(N)nc(N)c2c1C` (stereo unspecified): the growth inhibition in experiment [1] was 1%; in experiment [3] it was 97% (active). The inhibition in experiment [2] was -3%. In addition, the outcome in experiment [4], in experiment [5], in experiment [6] and in experiment [7] was inactive.
As for `CCOc1cc(Cc2cnc(N)nc2N)cc(Br)c1OC`, the growth inhibition was 3% in experiment [1] and 83% (active) in experiment [3]. The inhibition in experiment [2] was 5%. Further, the result in experiment [4], in experiment [5], in experiment [6] and in experiment [7] was inactive.
For `COCCOCCOCCn1ccc2c3c(N)nc(N)nc3ccc21`, the growth inhibition in experiment [1] is 0%; in experiment [3], 97% (active). Moreover, the inhibition in experiment [2] is -10%. Moreover, the result in experiment [4], in experiment [5], in experiment [6] and in experiment [7] was inactive.
As for `CC(=NNC(=S)NCCc1ccccn1)c1ccccn1`, the growth inhibition in experiment [1] is 95% (active); in experiment [3], 100% (active). Moreover, in experiment [2], the inhibition was -3%. In addition, the outcome in experiment [4], in experiment [5], in experiment [6] and in experiment [7] was inactive.
Turning to `COc1cc(Cc2cnc3nc(N)nc(N)c3c2C)cc(OC)c1OC`, the growth inhibition in experiment [1] was 98% (active); in experiment [3], 95% (active). Moreover, the inhibition in experiment [2] was 1%. In addition, the result in experiment [4], in experiment [5], in experiment [6] and in experiment [7] was inactive.
Take `Nc1nc(N)c2c(ccc3c2ccn3Cc2cccc(F)c2)n1`: the growth inhibition in experiment [1] is 99% (active); in experiment [3], 101% (active). Moreover, the inhibition in experiment [2] was -6%. For the same molecule, the outcome in experiment [4], in experiment [5], in experiment [6] and in experiment [7] was inactive.
Take `CCOc1ccc(CNCCCCCCNCc2ccc(OCC)c3ccccc23)c2ccccc12`: the growth inhibition was 75% (active) in experiment [1] and 101% (active) in experiment [3]. Besides, the inhibition in experiment [2] was -4%. For the same molecule, the outcome in experiment [4], in experiment [5], in experiment [6] and in experiment [7] was inactive.
`CCNC(=NCc1ccccc1)NCCCCCCNC(=NCc1ccccc1)NCC`: the growth inhibition in experiment [1] is 95% (active); in experiment [3] it was 96% (active). For the same molecule, the inhibition in experiment [2] was -5%. Further, the result in experiment [4], in experiment [5], in experiment [6] and in experiment [7] was inactive.
With `CCCc1cc(Cc2cnc(N)nc2N)c2cccnc2c1OC`, the growth inhibition in experiment [1] is 3%; in experiment [3], 98% (active). In experiment [2], the inhibition was 2%. For the same molecule, the outcome in experiment [4], in experiment [5], in experiment [6] and in experiment [7] was inactive.
In the case of `CC1CN=C(c2ccc(NC(=O)Nc3ccc(C4=NCC(C)N4)cc3)cc2)N1` (stereo unspecified), the results for the growth inhibition in experiment [1] and in experiment [3] were 67% (active) and 85% (active), respectively. Besides, the inhibition in experiment [2] is 0%. The outcome in experiment [4], in experiment [5], in experiment [6] and in experiment [7] was inactive.
Turning to `CCCCNCc1cc(Cl)c2ccccc2c1O`, the growth inhibition was 100% (active) in experiment [1] and 102% (active) in experiment [3]. Also, the inhibition in experiment [2] is 0%. Further, the result in experiment [4], in experiment [5], in experiment [6] and in experiment [7] was inactive.
With `CCCOc1ccc(CNCCCCCCNCc2ccc(OCCC)c3ccccc23)c2ccccc12`, the figures for the growth inhibition in experiment [1] and in experiment [3] were 96% (active) and 101% (active), respectively. In addition, the inhibition in experiment [2] was -2%. Besides, the outcome in experiment [4], in experiment [5], in experiment [6] and in experiment [7] was inactive.
As for `Nc1nc(N)c2c3c(ccc2n1)CCC3`, the results for the growth inhibition in experiment [1] and in experiment [3] were 2% and 92% (active), respectively. The inhibition in experiment [2] was -3%. For the same molecule, the outcome in experiment [4], in experiment [5], in experiment [6] and in experiment [7] was inactive.
Take `CCN(c1ccc(O)c(CN2CCCCC2)c1)c1ccc([N+](=O)[O-])cn1`: the growth inhibition in experiment [1] is 64% (active); in experiment [3], 94% (active). Moreover, the inhibition in experiment [2] is 2%. In addition, the result in experiment [4], in experiment [5], in experiment [6] and in experiment [7] was inactive.
As for `Cc1[nH]c(C)c(-c2ccc(Oc3cc(Cl)cc(Cl)c3)cc2)c(=O)c1Cl`, the growth inhibition in experiment [1] and in experiment [3] was 96% (active) each time. Besides, the inhibition in experiment [2] was -7%. Further, the result in experiment [4], in experiment [5], in experiment [6] and in experiment [7] was inactive.
On to `CC1CCNc2ccc(Cc3cnc(N)nc3N)cc21` (stereo unspecified), for which the growth inhibition is 0% in experiment [1] and 82% (active) in experiment [3]. In addition, the inhibition in experiment [2] is 5%. Also, the outcome in experiment [4], in experiment [5], in experiment [6] and in experiment [7] was inactive.
Regarding `CCCCCCCc1c(C)[nH]c2ccc(F)cc2c1=O`, the growth inhibition in experiment [1] was 96% (active); in experiment [3], 98% (active). Also, in experiment [2], the inhibition is -5%. The result in experiment [4], in experiment [5], in experiment [6] and in experiment [7] was inactive.

As usually defined, the inhibition is the relative decrease from the control value, in per cent.
